Results on 14 compounds are retold here after article PMC11062922 (Nature Chemical Biology, 2023).

Read-outs that look alike come from different tables or passages of the source.

Holding throughout (set-up): species or system human, MV4-11 + K-562 + COLO205 + SK-N-BE2 + OVCAR-8
One assay has as its system GSK3A. The conditions noted are these: read-out: apparent Kd, n = 1.
Another assay has as its system HSP90B1. As to conditions: read-out: apparent Kd, n = 1.
The next assay deals with IRAK3. The conditions noted are these: read-out: apparent Kd; compound concentrations:100 nM and 1000 nM (sheet 'Samples'); n = 1.
Another assay concerns STK16. The conditions noted are these: read-out: apparent Kd; compound concentrations:100 nM and 1000 nM (sheet 'Samples'); n = 1.
A further assay relates to GSK3B. As to conditions: read-out: apparent Kd, n = 1.
The next assay has as its system MERTK. As to conditions: read-out: apparent Kd; compound concentrations:100 nM and 1000 nM (sheet 'Samples'); n = 1.
The next assay concerns PIK3CD. The conditions noted are these: read-out: apparent Kd; compound concentrations:100 nM and 1000 nM (sheet 'Samples'); n = 1.
A further assay concerns TAOK3. The conditions noted are these: read-out: apparent Kd; compound concentrations:100 nM and 1000 nM (sheet 'Samples'); n = 1.
Another assay concerns JAK2. As to conditions: read-out: apparent Kd; compound concentrations:100 nM and 1000 nM (sheet 'Samples'); n = 1.
The subject of the next assay is PRKCA. As to conditions: read-out: apparent Kd, compound concentrations: 100 nM and 1000 nM (sheet 'Samples'), n = 1.
The next assay relates to PRKCB. As to conditions: read-out: apparent Kd, n = 1.
The next assay concerns PRKCD. The conditions noted are these: read-out: apparent Kd, n = 1.
For the next assay, the system named is PRKCQ. As to conditions: read-out: apparent Kd, n = 1.
Another assay has as its system RPS6KA6. As to conditions: read-out: apparent Kd, n = 1.
In the next assay the test system is RPS6KB1. The conditions noted are these: read-out: apparent Kd; compound concentrations:100 nM and 1000 nM (sheet 'Samples'); n = 1.
In another assay the test system is MAPKAPK2. As to conditions: read-out: apparent Kd; compound concentrations:100 nM and 1000 nM (sheet 'Samples'); n = 1.
Another assay relates to MDN1. As to conditions: read-out: apparent Kd; compound concentrations:100 nM and 1000 nM (sheet 'Samples'); n = 1.
Another assay has as its system MYLK3. The conditions noted are these: read-out: apparent Kd; compound concentrations:100 nM and 1000 nM (sheet 'Samples'); n = 1.
A further assay deals with NQO2. As to conditions: read-out: apparent Kd; compound concentrations:100 nM and 1000 nM (sheet 'Samples'); n = 1.
Another assay has as its system SMC4. As to conditions: read-out: apparent Kd; compound concentrations:100 nM and 1000 nM (sheet 'Samples'); n = 1.
The test system of another assay is IARS. The conditions noted are these: read-out: apparent Kd; compound concentrations: 100 nM and 1000 nM (sheet 'Samples'), CATDS: 1; n = 1.
A further assay relates to PIK3CB. The conditions noted are these: read-out: apparent Kd; compound concentrations:100 nM and 1000 nM (sheet 'Samples'); n = 1.
Another assay deals with ICK. The conditions noted are these: read-out: apparent Kd; compound concentrations: 100 nM and 1000 nM (sheet 'Samples'), CATDS: 0.23938622627213799; n = 1.
The test system of another assay is STRADA. As to conditions: read-out: apparent Kd; compound concentrations: 100 nM and 1000 nM (sheet 'Samples'), CATDS: 0.19302175262426299; n = 1.
Setting [1] is: compound concentrations: 100 nM and 1000 nM (sheet 'Samples'), CATDS: 1.
Setting [2] is: compound concentrations:100 nM and 1000 nM (sheet 'Samples').

Consider `Cl.Cn1cc(C2=C(c3ccc(N)cc3)C(=O)NC2=O)c2ccccc21` [RO0317373-001], for which the potency estimated from few doses in the assay with GSK3A (setting [1]) was 0.866 µM.
As to `O=C(Nc1ccccc1F)NC1CCN(c2ccnc(Nc3ccc(F)cc3)n2)C1` (centres unmarked) [GSK1379722A], the potency estimated from few doses with HSP90B1 (setting [1]) was 0.875 µM.
On to `COc1cc(C=NNc2ncnc3c2cnn3-c2ccccc2)ccc1O` [GW513184X], for which the potency estimated from few doses was 1.31 µM in the assay with IRAK3 and 1.95 µM in the assay on STK16.
In the case of `O=C(Nc1n[nH]c2nc(-c3cccs3)c(Br)cc12)C1CCCC1` [SB-743341], the potency estimated from few doses with GSK3A (setting [2]) is 0.529 µM; in the assay on GSK3B (setting [2]), 1.07 µM; in the assay with MERTK, 1.72 µM.
`O=C(Nc1n[nH]c2nc(-c3ccco3)c(Br)cc12)C1CCN(Cc2ccccc2)C1.O=C(O)[C@H](O)[C@@H](O)C(=O)O` (centres unmarked) [SB-742034-AC]: the potency estimated from few doses in the assay on GSK3A (setting [2]) was 0.41 µM.
Turning to `COc1cccc(C2=C(Nc3cc(Cl)c(O)c(Cl)c3)C(=O)NC2=O)c1` [SB-390767], the potency estimated from few doses in the assay on GSK3A (setting [2]) was 0.528 µM; in the assay with GSK3B (setting [2]), 1.09 µM; in the assay on PIK3CD, 0.191 µM; in the assay on TAOK3, 1.11 µM.
As for `O=C(Nc1cccnc1)c1cc(-c2ccnc(F)c2)ccc1OCc1ccccc1` [GSK2578215], the potency estimated from few doses in the assay on JAK2 was 0.322 µM.
In the case of `CN(C)CC1CCn2c(c(C3=C(c4cn(C)c5ccccc45)C(=O)NC3=O)c3ccccc32)C1` (centres unmarked) [RO0318830-000], the potency estimated from few doses in the assay with GSK3A (setting [2]) was 0.0438 µM; with GSK3B (setting [2]), 0.0534 µM; with PRKCA (CATDS: 0.195929094272485) it was 0.0302 µM; in the assay with PRKCB (setting [2]), 0.0885 µM; in the assay with PRKCD (setting [2]), 0.0345 µM; in the assay with PRKCQ (setting [2]), 0.123 µM. The potency estimated from few doses in the assay with RPS6KA6 (setting [2]) is 0.0568 µM; in the assay with RPS6KB1, 1.6 µM.
`Nc1n[nH]c2nnc(-c3ccccc3)c(-c3ccccc3)c12` [GW554060X]: the potency estimated from few doses is 0.424 µM in the assay with GSK3A (setting [2]) and 0.833 µM in the assay with GSK3B (setting [2]).
For the compound `Cn1cc(C2=C(c3cn(CCCCCN)c4ccccc34)C(=O)NC2=O)c2ccccc21` [RO0317843-000], the potency estimated from few doses in the assay on GSK3A (compound concentrations: 100 nM and 1000 nM (sheet 'Samples'), CATDS: 0.120915323717963) is 0.5 µM; in the assay on GSK3B (compound concentrations: 100 nM and 1000 nM (sheet 'Samples'), CATDS: 0.12552661641342699), 0.455 µM; in the assay on PRKCA (CATDS: 0.213712947404604) it was 0.159 µM; with PRKCB (compound concentrations: 100 nM and 1000 nM (sheet 'Samples'), CATDS: 0.109320974178185) it was 0.666 µM; with PRKCD (compound concentrations: 100 nM and 1000 nM (sheet 'Samples'), CATDS: 0.13254198888423899), 0.398 µM; with PRKCQ (compound concentrations: 100 nM and 1000 nM (sheet 'Samples'), CATDS: 0.26439518938370499), 0.114 µM. Moreover, the potency estimated from few doses with RPS6KA6 (compound concentrations: 100 nM and 1000 nM (sheet 'Samples'), CATDS: 0.131410075991204) is 0.407 µM.
In the case of `Cn1cc(C2=C(c3c4n(c5ccccc35)CCN(C(N)=S)C4)C(=O)NC2=O)c2ccccc21` [RO0319377-000], the potency estimated from few doses is 0.427 µM with GSK3A (setting [2]); 0.259 µM with GSK3B (compound concentrations: 100 nM and 1000 nM (sheet 'Samples'), CATDS: 0.32462654335000002); 1.83 µM with MAPKAPK2; 1.47 µM with MDN1; 1.64 µM with MYLK3; 1.55 µM in the assay with NQO2. Besides, the potency estimated from few doses in the assay with SMC4 is 2.13 µM.
On to `Cc1ccc(-c2nc(Nc3ccncc3)c3ccccc3n2)s1` [GSK189015A], for which the potency estimated from few doses in the assay with IARS is 1.44 µM.
Consider `[2H]C([2H])(c1cccc(C(F)(F)F)c1C)n1ccn2c(=O)cc(N3CCOCC3)nc12` [GSK2289044B], for which the results for the potency estimated from few doses with HSP90B1 (setting [2]) and in the assay with PIK3CB were 0.112 µM and 0.016 µM, respectively.
Take `CCCn1cc(C2=C(c3cn(C)c4ccccc34)C(=O)NC2=O)c2ccccc21` [RO0318549-000]: the potency estimated from few doses in the assay on GSK3A (compound concentrations: 100 nM and 1000 nM (sheet 'Samples'), CATDS: 0.30461249661504503) was 0.823 µM; in the assay on GSK3B (compound concentrations: 100 nM and 1000 nM (sheet 'Samples'), CATDS: 0.29770520720673899), 0.857 µM; with ICK, 1.32 µM; in the assay with STRADA, 2.26 µM.
